Measurements published in PubChem BioAssay (NCATS).
Results filed as inconclusive are left out. Activity calls are given as the source filed them. Unless noted, the call rests on the fitted dose curve.

How the values were obtained:
[1] = Cytotoxicity counterscreen for inhibitors of SARS-CoV-2 cell entry (AID 1645845); conditions: outcome: dose series up to 57.1 µM unless noted; further: on the % scale 0 is the no-effect control and ±100 the full control effect; nearly all actives have a fitted effect of over 50% in size
In short: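 48 h compound treatment (after 1 h preincubation), HEK293-ACE2 cells, 37 C/5% CO2; ATP luminescence endpoint; normalized to cell wells and media blanks.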

[2] = Primary qHTS to identify inhibitors of SARS-CoV-2 cell entry (AID 1645846); conditions: SARS-CoV-2 pseudovirus cell entry assay, luminescence; activity change, negative = inhibition: at 57.1 µM (top of the series) unless noted; further: nearly all actives have a fitted effect of over 45% in size; further: potency means the concentration at half of the fitted maximal effect
In short: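 Inhibition of spike-mediated entry was scored in human ACE2-transfected Expi293F cells. Particles were MLV-pseudotyped with Wuhan-Hu-1 S carrying a 19-aa C-terminal deletion; signal was luciferase after two days, scaled between spike PP and fusion-protein-free PP.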

[3] = molecular target: Alpha-galactosidase (Coffea arabica) (UniProt Q42656); experiment: Counterscreen for Glucocerebrosidase Inhibitors: qHTS Assay for Coffee Bean alpha-Galactosidase at pH 4.5 (AID 957; active means well fitted curve in the direction sought with a large enough effect; an effect the other way counts as inactive or inconclusive;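 further: plate controls were enzyme alone for no effect and no enzyme for full effect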)
In short: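 Green coffee bean enzyme (2 nM final) was incubated with compounds (0.7 nM to 77 uM) and 4-methylumbelliferyl alpha-D-galactopyranoside (80 uM final) in 50 mM citric acid, 0.005% Tween-20, pH 4.5, 20 min at room temperature; AC50 from Hill fits.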

[4] = Validation screen for inhibitors of Lassa infection (AID 463096); further: on the % scale 0 is the no-effect control and ±100 the full control effect
[5] = molecular target: Bile acid receptor (Homo sapiens) (UniProt Q96RI1); experiment: qHTS assay for small molecule agonists of farnesoid X receptor signaling (AID 588527); conditions: HEK293T FXR-UAS-bla, beta-lactamase ratio, 16 h; stronger effect = higher value;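 further: 0% = vehicle basal and 100% = reference agonist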
In short: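 Quantitative HTS used FXR-UAS-bla HEK293T cells with 16 h compound incubation at 37 C. EC50 values came from concentration-response curves normalized to chenodeoxycholic acid.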

[6] = MultiTox-Fluor Cytotoxicity Assay - LYMP1-002 - Dead Cells (AID 960; active means well fitted curve in the direction sought with a large enough effect; an effect the other way counts as inactive or inconclusive; further: potency means the concentration at half of the fitted maximal effect; nearly all actives have a fitted effect of over 60% in size)
In short: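 Human lymphoblastoid cells (LYMP1-002), 2500/well in complete medium, were exposed to compounds for 16 hr at 37 C. Dead-cell protease activity was read as bis-AAF-R110 fluorescence (Ex/Em 485/520), normalized to DMSO and 15 uM tetraoctylammonium bromide; AC50 from Hill fits.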

[7] = qHTS profiling of the MIPE4 collection as inhibitors of Plasmodium falciparum (3D7) proliferation (AID 743344; call rule not given here;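 further: scaled between DMSO vehicle wells and 0.29 µM artemisinin as full inhibition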); conditions: P. falciparum 3D7 in erythrocytes, SYBR Green DNA fluorescence, 72 h; at 28.5 µM (top of the series)
In short: (§1)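 Erythrocytes infected with P. falciparum (0.3% parasitemia, 2.5% hematocrit) incubated with compounds 72 h at 37 C, 5% CO2. Lysis with saponin/Triton buffer containing SYBR Green I, overnight at room temperature in the dark; DNA fluorescence (485/535 nm) normalised to 0.29 uM artemisinin and DMSO.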

[8] = qHTS profiling of the MIPE4 collection as inhibitors of Plasmodium falciparum (DD2) proliferation (AID 743345; call rule not given here); conditions: P. falciparum Dd2 in erythrocytes, SYBR Green DNA, 72 h; at 28.5 µM (top of the series)
In short: as §1

[9] = qHTS profiling of the MIPE4 collection as inhibitors of Plasmodium falciparum (DD2) proliferation (Rep 2) (AID 743346; call rule not given here); conditions: P. falciparum Dd2 in erythrocytes, SYBR Green DNA, 72 h; at 28.5 µM (top of the series)
In short: as §1

[10] = qHTS profiling of the MIPE4 collection as inhibitors of Plasmodium falciparum (HB3) proliferation (AID 743347; call rule not given here;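 further: plate controls were DMSO vehicle wells for no effect and artemisinin wells for full effect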); conditions: P. falciparum HB3 in erythrocytes, SYBR Green DNA, 72 h; at 28.5 µM (top of the series)
In short: as §1

[11] = Primary qHTS for inhibitors of nuclear receptor binding SET domain protein 2 (NSD2) in an isogenic RCH-ACV NSD2 p.E1099K mutant (9B) (AID 1645876; active means well fitted curve in the direction sought with a large enough effect; an effect the other way counts as inactive or inconclusive; further: nearly all actives have a fitted effect of over 70% in size; further: potency means the concentration at half of the fitted maximal effect)
[12] = molecular target: Glutathione peroxidase 1 (Homo sapiens) (UniProt P07203); experiment: Primary qHTS Assay for Inhibitors of Recombinant Selenoprotein Glutathione Peroxidase 1 (GPX1) (AID 1845191; active means well fitted curve in the direction sought with a large enough effect; an effect the other way counts as inactive or inconclusive; further: nearly all actives have a fitted effect of over 65% in size)
In short: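 10 nM GPX1 + cpd, 30 min RT; start w/ 1 mM GSH, 0.5 mM cumene hydroperoxide, 0.5 mM NADPH, 100 nM GR, 0.01% BSA; buffer 50 mM Tris-HCl pH 7.5, 2 mM EDTA, 150 mM NaCl; Fl 340/450, 0 & 15 min.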

[13] = qHTS drug screen for cell cycle checkpoint inhibitors in PARPi-resistant BRCA-mutant ovarian cancer cell lines. (AID 1963452); conditions: PEO1/OlaR viability, CellTiter-Glo luminescence, 96 h, stronger effect = lower value
In short: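 PEO1, PEO4 and PEO1/OlaR ovarian cancer cells, 600 per well, exposed 96 h at 37C to a dilution series. Viability read by CellTiter-Glo luminescence, normalized to DMSO and empty wells; activity summarized as Z-AUC.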

[14] = molecular target: Nuclear receptor subfamily 1 group I member 3 (Homo sapiens) (UniProt Q14994); experiment: Primary qHTS for antagonist of constitutive androstane receptor (CAR) against the NCATS DSHEA and TCM libraries (AID 1794836; active means well fitted curve in the direction sought with a large enough effect; an effect the other way counts as inactive or inconclusive;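 further: HepG2 cells stably expressing hCAR with CYP2B6 luciferase reporter stimulated by CITCO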)
In short: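 Antagonist mode: CAR reporter luminescence (ONE-Glo) in HepG2-CYP2B6-hCAR cells stimulated with 48 uM CITCO (final) over 24 h at 37 C, compounds titrated; viability read first by CellTiter-Fluor fluorescence.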

[15] = KB-8-5-11 P-gp reporter qHTS against the NCATS DSHEA and TCM libraries (AID 1919977; active means well fitted curve in the direction sought with a large enough effect; an effect the other way counts as inactive or inconclusive; further: 0% is about no effect)
In short: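 KB-8-5-11, 500 cells/well, DMEM/10% FBS without colchicine; 4 h attach; cpd titrations, 72 h, 37C/5% CO2; CellTiter-Glo, 30 min RT, luminescence.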

[16] = molecular target: Phospholipid hydroperoxide glutathione peroxidase GPX4 (Homo sapiens) (UniProt P36969); experiment: Primary qHTS Assay for Inhibitors of Recombinant Selenoprotein Glutathione Peroxidase 4 (GPX4) (AID 1845192; active means well fitted curve in the direction sought with a large enough effect; an effect the other way counts as inactive or inconclusive; further: on the % scale 0 is the no-effect control and ±100 the full control effect; nearly all actives have a fitted effect of over 65% in size)
In short: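 NADPH consumption, followed by fluorescence at 340/450 nm between 0 and 15 min, reports GPX4 activity via coupled glutathione reductase (100 nM). Enzyme 200 nM was pre-exposed to compound 30 min; 0.5 mM cumene hydroperoxide and 1 mM GSH served as substrates.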

[17] = VSVG counterscreen qHTS to identify inhibitors of SARS-CoV-2 cell entry (AID 1645847); further: potency means the concentration at half of the fitted maximal effect; nearly all actives have a fitted effect of over 65% in size
In short: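 Luminescence from a luciferase reporter, normalised to bald particle and VSV-G pseudotyped particle wells, is the read-out. Cells are HEK293 expressing human ACE2, exposed to compound 1 h before a 48 h particle infection at 37 °C.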

[18] = measured here: PEO1 parental Z-AUC

Sequence of Nuclear receptor subfamily 1 group I member 3 (Homo sapiens) (Q14994 whole entry, looked up): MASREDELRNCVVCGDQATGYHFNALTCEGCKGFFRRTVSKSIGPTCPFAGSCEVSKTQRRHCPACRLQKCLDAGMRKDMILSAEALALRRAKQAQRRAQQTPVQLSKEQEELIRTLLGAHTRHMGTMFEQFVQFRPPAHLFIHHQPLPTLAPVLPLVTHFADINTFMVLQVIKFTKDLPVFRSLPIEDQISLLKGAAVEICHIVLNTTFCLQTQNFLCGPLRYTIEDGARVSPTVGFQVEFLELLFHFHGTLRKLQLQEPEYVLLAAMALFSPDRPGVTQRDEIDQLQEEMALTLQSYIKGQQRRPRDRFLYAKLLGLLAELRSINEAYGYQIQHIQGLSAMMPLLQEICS
Sequence of Bile acid receptor (Homo sapiens) (Q96RI1 whole entry, looked up): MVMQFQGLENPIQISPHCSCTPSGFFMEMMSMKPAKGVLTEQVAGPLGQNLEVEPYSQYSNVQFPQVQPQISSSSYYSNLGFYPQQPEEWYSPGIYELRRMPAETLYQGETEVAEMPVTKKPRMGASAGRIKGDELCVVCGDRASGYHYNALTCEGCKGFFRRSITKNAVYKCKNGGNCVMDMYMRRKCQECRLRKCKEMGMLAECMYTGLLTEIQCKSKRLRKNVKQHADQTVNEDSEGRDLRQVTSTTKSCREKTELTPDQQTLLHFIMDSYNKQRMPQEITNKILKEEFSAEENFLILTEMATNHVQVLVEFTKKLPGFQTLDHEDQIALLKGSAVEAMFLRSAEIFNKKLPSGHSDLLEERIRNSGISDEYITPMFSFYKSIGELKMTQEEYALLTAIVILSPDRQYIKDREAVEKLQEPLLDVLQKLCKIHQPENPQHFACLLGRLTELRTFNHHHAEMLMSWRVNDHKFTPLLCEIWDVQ
Sequence of Glutathione peroxidase 1 (Homo sapiens) (P07203 whole entry, looked up): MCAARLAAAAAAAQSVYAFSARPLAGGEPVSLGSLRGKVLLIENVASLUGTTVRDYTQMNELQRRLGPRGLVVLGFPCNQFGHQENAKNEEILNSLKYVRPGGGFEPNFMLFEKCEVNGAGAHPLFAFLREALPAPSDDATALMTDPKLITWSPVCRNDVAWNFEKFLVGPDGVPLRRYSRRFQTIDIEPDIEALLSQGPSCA
Sequence of Phospholipid hydroperoxide glutathione peroxidase GPX4 (Homo sapiens) (P36969 whole entry, looked up): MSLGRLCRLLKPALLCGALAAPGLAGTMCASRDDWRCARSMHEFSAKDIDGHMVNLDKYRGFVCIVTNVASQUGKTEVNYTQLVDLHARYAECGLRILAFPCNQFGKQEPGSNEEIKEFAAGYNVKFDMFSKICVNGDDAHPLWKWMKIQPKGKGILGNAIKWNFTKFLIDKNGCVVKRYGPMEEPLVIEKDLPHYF
Sequence of Alpha-galactosidase (Coffea arabica) (Q42656 whole entry, looked up): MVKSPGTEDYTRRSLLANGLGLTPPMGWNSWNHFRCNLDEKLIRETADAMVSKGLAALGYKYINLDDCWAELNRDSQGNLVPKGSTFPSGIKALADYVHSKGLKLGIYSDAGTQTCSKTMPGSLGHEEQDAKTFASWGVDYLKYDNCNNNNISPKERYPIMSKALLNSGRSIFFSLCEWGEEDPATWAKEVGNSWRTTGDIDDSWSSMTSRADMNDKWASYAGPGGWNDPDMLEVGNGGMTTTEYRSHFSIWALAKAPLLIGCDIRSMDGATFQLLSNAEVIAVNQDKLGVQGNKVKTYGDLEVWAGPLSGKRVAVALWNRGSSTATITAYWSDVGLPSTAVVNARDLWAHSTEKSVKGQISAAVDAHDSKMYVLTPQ

COc1cc([C@@H](CC(=O)O)c2ccc(C)c(CN3C[C@@H](C)Oc4ccccc4S3(=O)=O)c2)cc2nnn(C)c12
Potency [1]: inactive
activity change, negative = inhibition [2]: 2.13%

CN(CCOc1ccc(C[C@H](Nc2ccccc2C(=O)c2ccccc2)C(=O)O)cc1)c1ccccn1
outcome [3]: inactive
Potency [4]: inactive
activation [5]: -7.09% (inactive)

COc1cc(/C=C/C(=O)CC(=O)/C=C/c2ccc(O)c(OC)c2)ccc1O
Potency [6]: 31.6 µM (active)

C[C@H]1CC2[C@@H]3CCC4=CC(=O)C=C[C@]4(C)[C@@]3(F)[C@@H](O)C[C@]2(C)[C@@]1(O)C(=O)CO (some centres not stated)
Potency [4]: inactive

Clc1ccc(-c2nc3sccn3c2/C=N/OCc2ccc(Cl)c(Cl)c2)cc1
activation [5]: 14.7% (inactive)

CN1CCN(c2ncc(-c3cc(Cl)cc(Cl)c3Cl)c(N)n2)CC1
parasite growth, % of DMSO control [7]: 53.8%
parasite growth remaining, % of DMSO control (lower = more inhibition) [8]: 75.6%
parasite growth, % of control (lower = inhibition) [9]: 39.8%
growth, % of control [10]: 81.9%

O=C(NCc1ccccc1)c1csc(Nc2ccncn2)n1
parasite growth, % of DMSO control [7]: 30.1%
parasite growth, % of control (lower = inhibition) [9]: 36.6%
growth, % of control [10]: 31.7%

CC1(C)CC(O)CC(C)(C)N1O
Potency [11]: inactive
Potency [12]: inactive
Z-AUC [13]: 0.107 (inactive)
Z-AUC [13, 18]: 0.652
Z-AUC ([13]; measured here: PEO4 Z-AUC): 0.604

C[C@H]1[C@H](C)CC[C@]2(C(=O)O)CC[C@]3(C)C(=CC[C@@H]4[C@@]5(C)CC[C@H](O)C(C)(C)[C@@H]5CC[C@]43C)[C@H]12
Potency [14]: inactive

CC1=C(/C=C/C(C)=C/C=C/C(C)=C/C=C/C=C(C)/C=C/C=C(C)/C=C/C2=C(C)CCCC2(C)C)C(C)(C)CCC1
Potency [14]: inactive
Potency [15]: inactive

CC1(C)C(=O)N(c2ccc(C#N)c(C(F)(F)F)c2)C(=S)N1Cc1ccc(-c2cn[nH]n2)cc1
Potency [12]: inactive
Potency [16]: inactive
Z-AUC [13]: 0.1 (inactive)
Z-AUC [13, 18]: 0.427
Z-AUC ([13]; measured here: PEO4 Z-AUC): 0.68

C[C@H]1[C@H](C)CC[C@]2(C(=O)O)CC[C@]3(C)C(=CC[C@@H]4[C@@]5(C)C[C@@H](O)[C@H](O)[C@@](C)(CO)[C@@H]5CC[C@]43C)[C@H]12
Potency [15]: inactive

CS(=O)(=O)N1CCC(NC(=O)c2[nH]ncc2NC(=O)c2c(Cl)cccc2Cl)CC1
Potency [17]: 0.0961 µM (active)

CC(=O)c1cnc2ccc(-c3cc(Cl)c(O)c(Cl)c3)nc2c1NC1CCC(CN(C)C)CC1 (configuration not stated)
activity change, negative = inhibition [2]: -98.1% [at 11.3 µM]

CNC(=O)c1cccc(-c2ccc3c(N4CCOC[C@@H]4C)nc(N4CCOC[C@@H]4C)nc3n2)c1
Potency [17]: 2.71 µM (active)

CCC[C@H](N[C@H]1CCc2cc(F)cc(F)c2C1)C(=O)Nc1cn(C(C)(C)CNCC(C)(C)C)cn1
Potency [2]: 31.6 µM (active)

COc1ccc(C(=O)C2CCN(CC(=O)N(Cc3nc4c(c(=O)[nH]3)COCC4)CC3CC3)CC2)cc1
activity change, negative = inhibition [2]: -20.6%
Potency [17]: 8.57 µM (active)

CCC(=O)NC[C@H](Cc1ccc(OCCc2nc(-c3ccccc3)oc2C)cc1)N/C(C)=C\C(=O)c1ccc(C(F)(F)F)cc1
activity change, negative = inhibition [2]: -18.7%

COC(=O)[C@]12CCC(C)(C)C[C@@H]1[C@@H]1C(=O)C=C3[C@]4(C)C=C(C#N)C(=O)C(C)(C)[C@@H]4CC[C@@]3(C)[C@]1(C)CC2
Potency [11]: 0.461 µM (active)
